Several values for one entry are separate records, joined by “and”; a condition that tells them apart may be missing. Equal values may be shown once. Some compounds were tested as several samples or in several runs, with calls that do not always agree. Activity calls are given as the source filed them. Rule for the calls: active = hit-call score of the fitted dose curve at least 0.9, where 1 is the maximum; inactive = score below 0.9.
Experiments:
[1] = molecular target: Hypoxia-inducible factor 1-alpha (Homo sapiens) (UniProt Q16665); test: ATG_HIF1a_CIS: Attagene CIS-FACTORIAL HepG2 Assay for human Hypoxia Inducible Factor 1 (HIF1A) (AID 2282951); conditions: HepG2 Attagene cis-factorial HIF1a reporter transcription; actives raise or lower the signal
In short: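 HepG2, transient cis-reporter library, 24 h dosing. RNA → RT (oligo dT) → PCR → 6-FAM primer extension → HpaI → CE. Bidirectional curve fit vs DMSO.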

[2] = molecular target: Hepatocyte nuclear factor 6 (Homo sapiens) (UniProt Q9UBC0); test: ATG_HNF6_CIS: Attagene CIS-FACTORIAL HepG2 Assay for human Hepatocyte Nuclear Factor 6 (HNF6) (AID 2282952); conditions: HepG2 Attagene cis-factorial HNF6 reporter transcription; actives raise or lower the signal
In short: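 HepG2, transient MRTU transfection (cis promoters); 24 h chemical exposure; total RNA → oligo(dT) RT → PCR → 6-FAM labelling → HpaI cut → CE; bidirectional fit vs DMSO.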

[3] = molecular target: Heat shock factor protein 1 (Homo sapiens) (UniProt Q00613); test: ATG_HSE_CIS: Attagene CIS-FACTORIAL HepG2 Assay for human Heat Shock Transcription Factor 1 (HSE) (AID 2282953); conditions: HepG2 HSE cis-reporter, Attagene RNA transcription; actives raise or lower the signal
In short: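 HepG2, transient MRTU transfection, cis-promoter reporters (endogenous TF activity). 24 h compound. RNA → oligo(dT) RT → PCR → 6-FAM primer extension → HpaI cut → CE. Bidirectional fit vs DMSO.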

[4] = ATG_MRE_CIS: Attagene CIS-FACTORIAL HepG2 Assay for human Metal Responsive Element (MRE) (AID 2282954); conditions: HepG2 MRE cis-reporter transcription, Attagene multiplex; actives raise or lower the signal
In short: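 Fluorescent reporter fragments separated by capillary electrophoresis give mRNA induction for the MRE unit after 24 h treatment of transfected HepG2 cells. Endogenous transcription-factor activity is read; DMSO serves as negative control and baseline.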

[5] = ATG_PBREM_CIS: Attagene CIS-FACTORIAL HepG2 Assay for human Phenobarbital-responsive Enhancer Module (PBREM) (AID 2282955); conditions: HepG2 PBREM cis-reporter, Attagene multiplexed transcription; actives raise or lower the signal
In short: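 HepG2, transient MRTU transfection, 24 h dosing; RNA → oligo(dT) RT → PCR → 6-FAM extension → HpaI → CE. Bidirectional fit vs DMSO.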

[6] = molecular target: Paired box protein Pax-6 (Homo sapiens) (UniProt P26367); test: ATG_Pax6_CIS: Attagene CIS-FACTORIAL HepG2 Assay for human Paired Box 6 (PAX6) (AID 2282956); conditions: HepG2 CIS-FACTORIAL PAX6 reporter transcription, RNA readout; actives raise or lower the signal
In short: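 HepG2 cells transiently transfected with multiplexed cis-promoter reporter units (endogenous TF activity) were dosed for 24 h. Reporter mRNA was quantified by RT-PCR, 6-FAM labeling, HpaI digestion and capillary electrophoresis; bidirectional fitting versus DMSO baseline.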

[7] = ATG_PXRE_CIS: Attagene CIS-FACTORIAL HepG2 Assay for human Pregnane X Receptor Element (PXRE) (AID 2282957); conditions: HepG2 Attagene CIS-FACTORIAL PXRE reporter, mRNA; actives raise or lower the signal
In short: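 Transfect HepG2 with MRTUs (cis promoter elements); dose chemical, incubate 24 h; isolate RNA, RT with oligo(dT), PCR, 6-FAM label, HpaI cut, CE. Gain/loss fit vs DMSO.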

[8] = ATG_PPRE_CIS: Attagene CIS-FACTORIAL HepG2 Assay for human Peroxisome Proliferator-activated Response Element (PPRE) (AID 2282958); conditions: HepG2 PPRE cis-element reporter, Attagene transcription factor profiling; actives raise or lower the signal
In short: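 Transcript-level reporter induction in transfected HepG2 cells after 24 h chemical exposure, quantified by fluorescence from RT-PCR products separated by capillary electrophoresis.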

[9] = ATG_RORE_CIS: Attagene CIS-FACTORIAL HepG2 Assay for human RAR-related Orphan Receptor Element (RORE) (AID 2282959); conditions: HepG2 Attagene cis-factorial RORE reporter, mRNA; actives raise or lower the signal
In short: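 Multiplexed reporter assay measuring mRNA induction from a cis promoter element in transiently transfected HepG2 cells after 24 h treatment. Detection via RT-PCR and capillary electrophoresis fluorescence; DMSO serves as baseline.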

[10] = ATG_Sox_CIS: Attagene CIS-FACTORIAL HepG2 Assay for human SRY-box transcription factor (SOX) (AID 2282960); conditions: HepG2 Attagene cis-factorial SOX reporter, mRNA; actives raise or lower the signal
In short: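 Cells were transfected with reporter constructs under cis-regulatory promoters, then exposed to chemicals for 24 h. Reporter transcripts were quantified by fluorescence after RT-PCR and capillary electrophoresis; activity was fitted in both directions against DMSO.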

Measured: AC50

Heat shock factor protein 1 (Homo sapiens), sequence (Q00613 whole entry, looked up): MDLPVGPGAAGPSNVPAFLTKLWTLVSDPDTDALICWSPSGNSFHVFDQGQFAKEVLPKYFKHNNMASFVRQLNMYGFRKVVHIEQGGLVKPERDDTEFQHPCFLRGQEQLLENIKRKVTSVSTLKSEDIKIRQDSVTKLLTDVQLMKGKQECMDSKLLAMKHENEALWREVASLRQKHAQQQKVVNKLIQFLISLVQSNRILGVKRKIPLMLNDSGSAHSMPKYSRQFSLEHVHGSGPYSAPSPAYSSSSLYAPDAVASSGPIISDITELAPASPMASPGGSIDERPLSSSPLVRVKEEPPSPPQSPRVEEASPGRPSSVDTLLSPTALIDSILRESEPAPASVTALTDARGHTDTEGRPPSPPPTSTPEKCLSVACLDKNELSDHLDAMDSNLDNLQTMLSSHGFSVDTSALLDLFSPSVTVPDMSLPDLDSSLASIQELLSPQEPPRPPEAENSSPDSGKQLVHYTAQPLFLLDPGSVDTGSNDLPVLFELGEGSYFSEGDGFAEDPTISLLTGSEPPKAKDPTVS
Paired box protein Pax-6 (Homo sapiens), sequence (P26367 whole entry, looked up): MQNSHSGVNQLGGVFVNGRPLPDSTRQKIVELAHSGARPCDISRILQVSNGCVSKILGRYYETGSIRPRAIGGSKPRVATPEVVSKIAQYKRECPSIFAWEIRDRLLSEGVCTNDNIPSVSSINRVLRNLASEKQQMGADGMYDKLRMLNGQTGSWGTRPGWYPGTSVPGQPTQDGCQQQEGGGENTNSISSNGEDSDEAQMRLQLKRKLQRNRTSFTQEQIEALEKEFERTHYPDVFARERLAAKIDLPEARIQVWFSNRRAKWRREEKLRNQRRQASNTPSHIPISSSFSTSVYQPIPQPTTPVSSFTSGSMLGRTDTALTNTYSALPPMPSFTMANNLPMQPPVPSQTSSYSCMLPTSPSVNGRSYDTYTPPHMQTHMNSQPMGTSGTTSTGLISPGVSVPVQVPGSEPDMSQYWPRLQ
Hypoxia-inducible factor 1-alpha (Homo sapiens), sequence (Q16665 whole entry, looked up): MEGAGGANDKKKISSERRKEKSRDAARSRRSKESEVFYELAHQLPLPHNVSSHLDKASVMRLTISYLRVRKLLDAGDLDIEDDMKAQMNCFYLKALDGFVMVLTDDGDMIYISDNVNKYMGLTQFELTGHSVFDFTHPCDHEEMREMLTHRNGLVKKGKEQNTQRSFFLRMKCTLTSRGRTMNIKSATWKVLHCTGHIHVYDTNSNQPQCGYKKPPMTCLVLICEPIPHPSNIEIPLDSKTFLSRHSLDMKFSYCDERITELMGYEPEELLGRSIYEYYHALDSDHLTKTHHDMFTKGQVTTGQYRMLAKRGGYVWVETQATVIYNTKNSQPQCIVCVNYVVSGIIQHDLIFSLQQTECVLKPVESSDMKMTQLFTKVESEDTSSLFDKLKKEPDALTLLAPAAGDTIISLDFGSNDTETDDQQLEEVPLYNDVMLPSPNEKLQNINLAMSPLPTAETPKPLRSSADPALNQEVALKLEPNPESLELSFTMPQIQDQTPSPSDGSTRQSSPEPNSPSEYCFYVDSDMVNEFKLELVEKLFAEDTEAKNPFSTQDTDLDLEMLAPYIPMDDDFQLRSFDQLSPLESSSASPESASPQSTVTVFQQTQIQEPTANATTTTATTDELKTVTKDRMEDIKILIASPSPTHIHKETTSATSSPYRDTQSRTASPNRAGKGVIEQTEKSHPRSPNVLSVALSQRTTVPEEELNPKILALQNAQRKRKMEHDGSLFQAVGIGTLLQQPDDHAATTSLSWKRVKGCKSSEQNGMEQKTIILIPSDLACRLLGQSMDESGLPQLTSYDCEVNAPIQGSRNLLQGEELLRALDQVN
Hepatocyte nuclear factor 6 (Homo sapiens), sequence (Q9UBC0 whole entry, looked up): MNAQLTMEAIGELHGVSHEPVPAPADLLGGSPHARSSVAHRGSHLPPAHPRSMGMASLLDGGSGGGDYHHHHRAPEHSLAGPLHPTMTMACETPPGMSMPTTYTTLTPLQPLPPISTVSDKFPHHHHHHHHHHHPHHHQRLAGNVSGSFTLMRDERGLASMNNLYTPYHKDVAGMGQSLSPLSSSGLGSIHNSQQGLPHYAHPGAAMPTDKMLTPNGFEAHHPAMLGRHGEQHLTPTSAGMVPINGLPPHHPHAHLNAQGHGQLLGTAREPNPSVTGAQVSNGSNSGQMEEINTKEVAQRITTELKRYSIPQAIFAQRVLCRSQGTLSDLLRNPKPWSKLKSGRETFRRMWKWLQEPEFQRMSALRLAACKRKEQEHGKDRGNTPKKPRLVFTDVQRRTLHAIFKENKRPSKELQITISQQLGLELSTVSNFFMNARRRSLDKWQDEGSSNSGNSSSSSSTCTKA

NC(=O)CCl
active: [7] 27.2 µM
inactive: all other assays above

CC(C)[C@@H](Nc1ccc(C(F)(F)F)cc1Cl)C(=O)OC(C#N)c1cccc(Oc2ccccc2)c1 (stereo not given in full)
active: [5] 1.43 µM | [7] 0.693 µM
not listed: [9] | [10]
inactive: all other assays above

N#Cc1cccnc1
inactive: all assays above

O=[N+]([O-])c1ccc(Cl)c([N+](=O)[O-])c1
active: [3] 6.97 µM
not listed: [10]
inactive: all other assays above

C=CC(=O)NC(C)(C)CC(C)=O
not listed: [10]
inactive: all other assays above

CCCCCCCCCCCCOS(=O)(=O)O
active: [1] 11.1 µM | [4] 2.2 µM
inactive: [1] | [2] | [4] | [6] | [7] | [10]

Cc1cc(Cl)ccc1OCCCC(=O)O
not listed: [10]
inactive: all other assays above

CCOP(=S)(OCC)SCS(=O)(=O)C(C)(C)C
active: [7] 4.12 µM
inactive: all other assays above

COC(F)(C(F)(F)C(F)(F)F)C(F)(C(F)(F)F)C(F)(F)F (stereo not given)
inactive: all assays above

CCCSP(=S)(OCC)Oc1ccc(Cl)cc1Cl (stereo not given)
active: [7] 2.72 µM
inactive: all other assays above

Cc1ccc(CCl)cc1
inactive: all assays above

CC1(C)[C@H](C(=O)O[C@H](C#N)c2cccc(Oc3ccccc3)c2)[C@@H]1/C=C(\Cl)C(F)(F)F
active: [5] 1.16 µM | [7] 384 nM and 683 nM
inactive: [1] | [2] | [3] | [4] | [5] | [6] | [8] | [9] | [10]

CC(C)[C@H](C(=O)OC(C#N)c1cccc(Oc2ccccc2)c1)c1ccc(OC(F)F)cc1 (stereo not given in full)
active: [5] 1.18 µM | [7] 0.396 µM
not listed: [10]
inactive: all other assays above

O=C(N[C@H]1CN2CCC1CC2)c1ccc2c(c1)OCCO2
active: [8] 100 µM
not listed: [10]
inactive: all other assays above

CC(=O)C(F)(F)C(F)(F)F
inactive: all assays above

CCOC(=O)c1ccccc1S(=O)(=O)NC(=O)Nc1nc(Cl)cc(OC)n1
active: [7] 5.49 µM
inactive: all other assays above

OC(c1ccc(Cl)cc1)(c1ccc(Cl)cc1)c1cccnc1
active: [7] 1.89 µM
inactive: all other assays above

O=C(O)c1cc(I)cc(I)c1I
active: [7] 30.3 µM | [8] 27.8 µM
not listed: [10]
inactive: all other assays above

C=CC(F)(C(F)(F)F)C(F)(F)C(F)(F)F (stereo not given)
inactive: all assays above

Cc1ccccc1OP(=O)(Oc1ccccc1)Oc1ccccc1
active: [4] 59.8 µM | [7] 0.236 µM
not listed: [10]
inactive: all other assays above

N#CCC#N
not listed: [9] | [10]
inactive: all other assays above

COCC(=O)N(c1c(C)cccc1C)[C@H](C)C(=O)OC
active: [7] 27.7 µM
inactive: all other assays above

O=C(NC(=O)c1c(F)cccc1F)Nc1cc(Cl)c(Oc2ncc(C(F)(F)F)cc2Cl)c(Cl)c1
not listed: [10]
inactive: all other assays above

CC(C)(COCC1CO1)COCC1CO1 (stereo not given)
active: [4] 100 µM | [7] 27.3 µM
not listed: [10]
inactive: all other assays above

Nc1ccc(N)cc1
active: [1] 100 µM | [7] 33 µM
inactive: [1] | [2] | [4] | [5] | [6] | [7] | [9]

COC(=O)c1cc(Oc2ccc(Cl)cc2Cl)ccc1[N+](=O)[O-]
inactive: [2] | [3] | [6] | [10]
active: [1] 21.3 µM | [4] 17.9 µM | [5] 11.8 µM | [7] 5.12 µM | [8] 10.2 µM | [9] 16.6 µM

O=[N+]([O-])c1ccccc1O
inactive: [1] | [2] | [3] | [4] | [5] | [6] | [7] | [9] | [10]
active: [7] 26.7 µM

CCCCC(CC)C(=O)Cl (stereo not given)
not listed: [9] | [10]
inactive: all other assays above

[Cl][Sn]([c]1ccccc1)([c]1ccccc1)[c]1ccccc1
inactive: [5] | [7] | [9]
active: [1] 0.252 µM | [2] 1.62 µM | [3] 0.243 µM | [4] 0.23 µM | [6] 0.248 µM | [8] 0.0117 µM | [10] 0.217 µM

O=c1oc2ccccc2c(O)c1C(CC(O)c1ccc(-c2ccc(Br)cc2)cc1)c1ccccc1 (stereo not given)
inactive: [1] | [2] | [5] | [9] | [10]
active: [1] 14.6 µM | [3] 48.7 µM and 59.6 µM | [4] 40.3 µM and 31.9 µM | [5] 31.7 µM | [6] 46.5 µM and 31.9 µM | [7] 8.03 µM and 7.59 µM | [8] 10.8 µM and 227 nM

OC(Cc1ccccc1Cl)(Cn1cncn1)C1(Cl)CC1 (stereo not given)
active: [4] 37.3 µM | [5] 19.8 µM | [7] 8.32 µM
not listed: [10]
inactive: all other assays above

Nc1ncn[nH]1
inactive: all assays above

CCC[CH2][Sn]([Cl])([Cl])[CH2]CCC
inactive: [2] | [5]
active: [1] 1.24 µM | [3] 0.818 µM | [4] 1.24 µM | [6] 1.46 µM | [7] 0.865 µM | [8] 0.0625 µM | [9] 0.584 µM | [10] 1.61 µM

Cc1cccc(OP(=O)(Oc2cccc(C)c2)Oc2cccc(C)c2)c1
active: [7] 1.32 µM
not listed: [9] | [10]
inactive: all other assays above

COc1ccc(N)cc1
inactive: [1] | [2] | [3] | [4] | [6] | [7] | [8] | [9] | [10]
active: [1] 181 µM

C=CCOC(F)(C(F)(F)F)C(F)(F)F
inactive: all assays above

CCOC(=O)CCN(SN(C)C(=O)Oc1cccc2c1OC(C)(C)C2)C(C)C
active: [3] 184 µM | [4] 142 µM | [7] 26.5 µM
not listed: [9] | [10]
inactive: all other assays above

c1cc[c]([Sb]([c]2ccccc2)[c]2ccccc2)cc1
active: [7] 2.1 µM
not listed: [10]
inactive: all other assays above

CCCCC(CC)COC(=O)Cl (stereo not given)
not listed: [8] | [9] | [10]
inactive: all other assays above

N#Cc1ccccc1N
active: [7] 39.4 µM
inactive: all other assays above

CNC(=O)N(C)c1nc2ccccc2s1
active: [7] 27.5 µM
inactive: all other assays above

CCCCCCCCCCCCCCC(Br)C(=O)O (stereo not given)
inactive: [7] | [10]
active: [1] 150 µM | [2] 187 µM | [3] 154 µM | [4] 161 µM | [5] 100 µM | [6] 142 µM | [8] 42.2 µM | [9] 111 µM

Cc1cccc(N=Nc2ccc(N(C)C)cc2)c1
active: [7] 10.5 µM
inactive: all other assays above

c1ccc2sc(SNC3CCCCC3)nc2c1
active: [1] 100 µM | [3] 159 µM | [4] 119 µM | [6] 154 µM | [7] 27 µM
inactive: all other assays above

CC(C)(c1ccc(O)c(-c2ccccc2)c1)c1ccc(O)c(-c2ccccc2)c1
active: [4] 2.93 µM | [7] 0.965 µM
inactive: all other assays above

O=S(=O)(C(Cl)(Cl)Cl)C(Cl)(Cl)Cl
inactive: [1] | [2] | [5] | [8]
active: [3] 7.93 µM | [4] 16.5 µM | [6] 16 µM | [7] 11.1 µM | [10] 11.1 µM
